ALDH1A1 block – qHTS Assay for Inhibitors of Aldehyde Dehydrogenase 1 (ALDH1A1) | Aldehyde dehydrogenase 1A1 (Homo sapiens), P00352 | Purified ALDH1A1, NADH fluorescence, propionaldehyde substrate | Potency, µM (series often up to 75.3 µM), hits mostly inhibitors | hit rate 7.3% among 220,000; active = well fitted inhibition curve with a large enough effect, not every such curve was filed as active; inconclusive = small, poorly fitted or top-dose-only effect, or another doubt; inactive = no such curve, though single readings can be large or run the other way
HPGD inh – qHTS Assay for Inhibitors of HPGD (15-Hydroxyprostaglandin Dehydrogenase); purified HPGD, NADH fluorescence kinetic, PGE2 substrate; Potency, µM, actives largely listed as inhibitors; hit rate 4.3% among 150,000; active = well fitted inhibition curve with a large enough effect, not every such curve was filed as active; inconclusive = small, poorly fitted or top-dose-only effect, or another doubt; inactive = no such curve, though single readings can be large or run the other way
Target sequence (P15428 whole entry, looked up): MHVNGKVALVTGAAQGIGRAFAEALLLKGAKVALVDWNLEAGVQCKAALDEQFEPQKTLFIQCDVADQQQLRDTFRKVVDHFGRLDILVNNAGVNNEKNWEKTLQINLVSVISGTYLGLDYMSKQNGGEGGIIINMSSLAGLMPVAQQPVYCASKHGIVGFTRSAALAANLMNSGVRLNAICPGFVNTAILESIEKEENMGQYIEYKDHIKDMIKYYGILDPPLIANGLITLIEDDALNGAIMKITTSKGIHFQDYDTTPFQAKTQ
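NADH formation kinetics: reaction with 30 uM PGE2 and 1 mM NAD+ (final), 20 nM enzyme, Tris-HCl pH 8 with Tween 20, after 15 min compound preincubation at room temperature. Fluorescence change, last versus first of five reads.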
Tau fluor cs – Counterscreen qHTS for Inhibitors of Tau Fibril Formation, Fluorescence Polarization; tau K18 P301L Alexa594 fluorescence, heparin fibrillization; Potency, µM (top dose mostly 57.7 µM); hit rate 0.93% among 280,000; AID 1463, 2008; also: nearly all actives have a fitted effect of over 55% in size
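Human tau K18 P301L (15 uM unlabeled, 0.24 uM Alexa 594-labeled) in 100 mM sodium acetate pH 7 with 20 uM heparin, 6 hr at 37 C. ThT 30 uM added, 1 hr ambient; Alexa 594 FP and total fluorescence read at 555/632 nm.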
NPSR antag – qHTS Assay for Antagonists of the Neuropeptide S Receptor: cAMP Signal Transduction | Q6W5P4 | CHO-NPSR cells, cAMP TR-FRET, antagonist mode | hit rate 1% among 220,000 | AID 1461, 2008 | Potency, µM (highest dose often 38.3 µM), usual class: inhibitors; also: nearly all actives have a fitted effect of over 50% in size
Target sequence (Q6W5P4 whole entry, looked up): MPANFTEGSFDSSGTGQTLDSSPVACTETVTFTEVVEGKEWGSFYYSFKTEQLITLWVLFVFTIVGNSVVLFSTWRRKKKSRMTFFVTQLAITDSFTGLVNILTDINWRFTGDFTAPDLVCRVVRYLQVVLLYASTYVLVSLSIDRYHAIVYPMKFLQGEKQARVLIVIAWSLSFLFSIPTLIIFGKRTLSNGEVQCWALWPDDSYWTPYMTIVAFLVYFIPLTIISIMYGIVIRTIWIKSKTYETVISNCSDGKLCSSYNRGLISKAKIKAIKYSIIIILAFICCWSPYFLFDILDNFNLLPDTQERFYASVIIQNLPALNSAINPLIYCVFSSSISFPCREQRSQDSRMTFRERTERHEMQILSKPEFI
Tau fibril FP – qHTS for Inhibitors of Tau Fibril Formation, Fluorescence Polarization | K18 P301L tau heparin fibrillization, Alexa594 FP, 6 h | Potency, µM (highest dose often 57.7 µM), hits mostly inhibitors | hit rate 0.39% among 280,000; also: nearly all actives have a fitted effect of over 55% in size
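Human tau K18 […] P301L fragment, 15 uM unlabeled plus 0.24 uM Alexa 594-labeled tau (final), with compound and 20 uM heparin in 100 mM sodium acetate pH 7; 6 hr at 37 C, then Alexa 594 FP read.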
Tau ThT inhib – qHTS for Inhibitors of Tau Fibril Formation, Thioflavin T Binding; AID 1460, 2008; hit rate 2.1% among 270,000; recombinant tau K18 P301L (four-repeat tau fragment), heparin-induced fibrillization, ThT fluorescence; Potency, µM (series often up to 57.4 µM), actives largely listed as inhibitors; Microtubule-associated protein tau (Homo sapiens), P10636; also: nearly all actives have a fitted effect of over 55% in size
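K18 P301L tau (15 uM + 0.24 uM Alexa 594-tagged), heparin 20 uM, NaOAc pH 7, 6 h 37 C; ThT 30 uM, 1 h RT, ex 450/em 510 nm.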
Hits are given with their value; - = inactive; ? = inconclusive; . = not tested or not shown; [ ] = dose if it differs, or a comment. Compounds with a hit are over-represented: about 9.5% of the library has one in this group of screens. Unless noted, calls follow the shape of the dose curve; as a rule, active = well fitted curve in the direction sought with a large enough effect; inconclusive = small, poorly fitted or top-dose-only effect, or another doubt; inactive = no such curve, though single readings can be large; an effect the other way counts as inactive or inconclusive.

SMILES | ALDH1A1 block | HPGD inh | Tau fluor cs | NPSR antag | Tau fibril FP | Tau ThT inhib
CC1CCC(C(C)C)[C@H](O)C1 (stereo not given in full) | - | - | - | . | - | -
O=C(CSc1ncnc2ccccc12)Nc1ccc2c(c1)OCO2 | 11.2µM | - | - | - | - | ?
O=C(c1ccco1)N1CCC2(CCCN(c3ccccc3)C2)CC1 | ? | - | . | . | . | .
O=C(/C=C/c1ccccc1)Nc1ncn[nH]1 | - | - | - | - | ? | 10µM
Cc1cc(-n2c(C)cc(C(=S)N3CCOCC3)c2C)ccc1Br | 11µM | 10µM | - | - | - | ?
CN=C(c1ccco1)n1c(=S)nc(-c2ccco2)n(C)c1=S | 10µM | ? | - | - | ? | 28.2µM
COc1ccc(-n2nnnc2Sc2ccc(S(=O)(=O)N3CCOCC3)cn2)cc1 | 2.8µM | 7.1µM | - | - | - | -
CC(C)CO[C@H](c1ccc2c(c1)OCO2)[C@H](C)Br | -[13.5 µM] | - | . | . | . | .
Cc1c(CCOC(=O)CC23CC4CC(CC(C4)C2)C3)sc[n+]1CC(=O)c1ccc(Br)cc1 | - | - | - | 10µM | - | ?
COCCOC(=O)c1c(NC(=O)CNCc2ccco2)sc(C(N)=O)c1C | 10µM | . | - | - | - | ?
Cc1ccc(Cn2nnc3c(=O)n(Cc4cccc(C)c4)cnc32)cc1 | - | 5µM | - | - | - | -
Cc1cc(N/N=C\c2ccccc2)nc(-c2ccccc2O)n1 | - | - | ? | - | ? | ?
COc1ccc2c(CNCCc3ccc(SC)cc3)c(C(=O)O)n(Cc3ccc(F)cc3)c2c1 | . | . | - | . | - | -
O=C(c1ccc2ccccc2c1)N1CCN(c2ccc([N+](=O)[O-])c(N3CCOCC3)c2)CC1 | ? | - | - | - | - | ?
CN1CCN(C(=O)N2CCNC2=O)CC1 | - | - | - | ? | - | -
CCOc1cc(-c2nc(-c3ccccc3)c(-c3cc([N+](=O)[O-])ccc3C)[nH]2)ccc1O | 6.3µM | - | 11µM[quencher] | ? | - | ?
COc1ccc(OC)c(NC(=O)CSc2ncccc2C(=O)O)c1 | ? | 13µM | - | - | - | -
O=C(NCc1ccco1)c1cc(NS(=O)(=O)c2cccc([N+](=O)[O-])c2)ccc1O | 11.2µM | . | - | - | - | -
O=C(CN1CCc2ccccc2C1)c1cccs1 | 7.9µM | - | - | - | - | -
COc1ccc(-c2[nH]ncc2C(=O)NCc2cccc(F)c2)cc1 | . | . | - | . | - | -
CC(=O)c1cccc(NC(=S)NC(=O)CC(C)C)c1 | - | 15.8µM | - | - | - | -
O=C(CSc1nccc(=O)[nH]1)Nc1cccc(S(=O)(=O)N2CCOCC2)c1 | - | . | - | - | - | -
COCCn1c(SCCCc2ccccc2)nc2c1c(=O)[nH]c(=O)n2C | 20µM | . | - | - | - | -
Clc1ccc2c(c1)N(CCCN1CCCC13CCCCC3)c1ccccc1S2 | -[13.5 µM] | - | . | . | . | .
CCCC(C(=O)Nc1nccs1)c1ccccc1 (stereo not given) | - | - | - | - | - | -
SMILES | ALDH1A1 block | HPGD inh | Tau fluor cs | NPSR antag | Tau fibril FP | Tau ThT inhib
COc1cc(CNc2ncnc3c2[nH]c2ccc(C)cc23)cc(OC)c1 | . | . | 16µM[quencher] | - | - | -
CCOC(=O)C1CCN(C(=S)Nc2ccc(S(N)(=O)=O)cc2)CC1 | 15µM | 28.2µM | - | - | - | -
O=C(NNC(=O)C(Cl)Cl)c1cnn(-c2ccccc2)c1C(F)(F)F | . | . | - | - | - | ?
COc1ccc(NC(=S)N2CCN(c3ccc([N+](=O)[O-])cc3)CC2)cc1OC | - | . | - | - | - | -
COc1ccc(CCNC(=O)C2CCN(c3ncnc4c3nc3n4CCCCC3)CC2)c(OC)c1 | . | . | - | . | - | -
CCOCCCn1c(=NC(=O)c2cccs2)c(C#N)cc2c(=O)n3ccccc3nc21 | . | . | - | ? | - | -
Cc1ccc(SCCNC(=O)/C=C/c2ccc(Cl)cc2)cc1 | - | - | - | - | - | -
O=C(COc1ccccc1-c1nc(-c2ccccc2)no1)Nc1cccc([N+](=O)[O-])c1 | . | . | ? | . | - | -
CN1CCN(C2=C(Cl)C(=O)N(Cc3ccccc3)C2=O)CC1 | - | ? | - | - | - | ?
Cc1cc(C)n(C(=O)CCCn2nc(C)c([N+](=O)[O-])c2C)n1 | - | . | - | - | - | -
COc1cccc(Nc2ncc3ncc(=O)n(C[C@H]4CCCO4)c3n2)c1 | - | . | . | . | . | .
Cc1ccc(-n2c(C)nc3oc4ccccc4c(=O)c3c2=O)cc1 | 28µM | ? | - | - | - | -
O=C1NC2(O)C(=O)c3ccccc3C2(O)N1 (stereo not given) | - | . | - | - | - | -
O=C(CP(=O)(O)CC(=O)c1ccccc1)c1ccccc1 | - | . | - | - | - | -
CS(=O)(=O)Nc1ccc(C2=NN(C(=O)c3ccco3)C(c3ccccc3)C2)cc1 (stereo not given) | 15.8µM | - | - | - | - | -
Cc1cc(C(=O)COc2ncnc3sccc23)c(C)n1C1CC1 | 20µM | - | - | - | - | -
CCOC(=O)c1c(NC(=S)Nc2ccc(C)cc2)sc2c1CCC2 | - | - | - | - | - | -
CCOc1cc(C2c3c(-c4ccccc4O)n[nH]c3C(=O)N2CCc2ccccc2)ccc1O (stereo not given) | . | . | ? | . | ? | -
CN(CC(=O)NCc1cccc(F)c1)C(=O)c1ccco1 | - | - | - | - | - | -
COc1ccc(-c2cn3cccnc3n2)cc1NC(=O)c1c(F)cccc1F | . | . | - | . | ? | -
OCC1OC(C#Cc2ccccc2)C=CC1O (stereo not given) | -[13.5 µM] | . | -[11.6 µM] | . | -[11.6 µM] | ?
